From PubChem BioAssay
A selection: hits, their analogues and other compounds. The true share with any hit is near 6%.
Tau fibril ThT: inhibitors of human tau fibril formation, thioflavin T binding; recombinant tau K18 P301L, heparin-induced fibrillization, ThT fluorescence; Potency, µM (top dose mostly 57.4 µM), actives largely listed as inhibitors; 270,000 compounds, 2.1% hits; AID 1460; note: nearly all actives have a fitted effect of over 55% in size
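Heparin-induced fibrillization of the P301L-mutant K18 repeat-domain fragment of human tau was followed by ThT binding in quantitative high-throughput format.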
Tau fluor cs: counter-screen for tau fibril formation inhibitors; 280,000 compounds, 0.93% hits; tau K18 P301L Alexa594 fluorescence, heparin fibrillization; Potency, µM (doses to about 57.7 µM); note: nearly all actives have a fitted effect of over 55% in size
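Human tau K18 P301L (15 uM unlabeled, 0.24 uM Alexa 594-labeled) in 100 mM sodium acetate pH 7 with 20 uM heparin, 6 hr at 37 C. ThT 30 uM added, 1 hr ambient; Alexa 594 FP and total fluorescence read at 555/632 nm.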
Tau FP inhib: tau fibrillization inhibition (FP); K18 P301L tau heparin fibrillization, Alexa594 FP, 6 h; 280,000 compounds, 0.39% hits; AID 1468; P10636; Potency, µM (doses to about 57.7 µM), most hits filed as inhibitors; note: nearly all actives have a fitted effect of over 55% in size
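Quantitative HTS format: compounds meet 15 uM recombinant K18 P301L tau and Alexa 594-tau tracer in 100 mM sodium acetate pH 7; 20 uM heparin triggers fibrillization at 37 C over 6 hr; FP gives the signal.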
PLK1 PBD inh: PLK1 (human) polo-box domain binding inhibition; Plk1 PBD binding of FITC phosphopeptide, fluorescence polarization; Potency, µM, usual class: inhibitors; 360,000 compounds, 2.8% hits; AID 720504; note: series mostly up to about 57 µM; nearly all actives have a fitted effect of over 65% in size
Target sequence (P53350 whole entry, looked up, the tested form may be a part): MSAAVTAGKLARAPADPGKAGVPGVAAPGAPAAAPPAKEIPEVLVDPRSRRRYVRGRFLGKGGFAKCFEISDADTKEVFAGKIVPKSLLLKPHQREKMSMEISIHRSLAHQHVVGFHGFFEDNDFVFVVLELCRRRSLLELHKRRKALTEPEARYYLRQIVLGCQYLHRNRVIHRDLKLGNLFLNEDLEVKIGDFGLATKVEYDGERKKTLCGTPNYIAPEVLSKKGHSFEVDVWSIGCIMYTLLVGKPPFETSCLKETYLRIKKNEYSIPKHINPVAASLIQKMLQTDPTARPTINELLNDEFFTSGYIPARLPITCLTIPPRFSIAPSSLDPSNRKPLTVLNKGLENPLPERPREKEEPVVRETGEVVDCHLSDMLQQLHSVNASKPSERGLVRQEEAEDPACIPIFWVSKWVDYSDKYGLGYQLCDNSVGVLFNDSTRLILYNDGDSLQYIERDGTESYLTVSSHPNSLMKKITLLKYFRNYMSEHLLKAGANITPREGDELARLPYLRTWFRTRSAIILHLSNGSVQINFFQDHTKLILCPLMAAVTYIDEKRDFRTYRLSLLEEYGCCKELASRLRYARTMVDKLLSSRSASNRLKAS
VDR inh: blocks the human vitamin D receptor; P11473; Potency, µM, actives largely listed as inhibitors; 400,000 compounds, 0.93% hits; VDR-SRC2-3 peptide fluorescence polarization, 2 h
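Measured by FP: displacement of SRC2-3 coactivator peptide from VDR by library compounds, following a two-hour ambient incubation.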
Sfp PPTase inh: inhibitors of Bacillus subtilis Sfp phosphopantetheinyl transferase; Potency, µM, most hits filed as inhibitors; Biochemical Sfp PPTase activity, qHTS; AID 1490; Q9F4F7; 310,000 compounds, 3.5% hits;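 note: the enzyme is Sfp with the accession as filed and its product quenches rhodamine fluorescence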
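Buffer: 50 mM Hepes-Na pH 7.6, 10 mM MgCl2, 0.01% Nonidet P-40, 0.01% BSA. Enzyme 15 nM, pre-exposed to compound 15 min; substrates then added and fluorescence change tracked over 30 min.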
Of the large screens only hits and unclear results are named; the others gave an inactive call; [ ] = dose if it differs, or a comment. Calls come from the whole dose curve; as a rule, active = well fitted curve in the direction sought with a large enough effect; inconclusive = small, poorly fitted or top-dose-only effect, or another doubt; inactive = no such curve, though single readings can be large; an effect the other way counts as inactive or inconclusive.

O=C(NN=C1CCCCCCC1)c1ccc(F)cc1	PLK1 PBD inh 19µM
O=C(CCl)N1CCN2C(=O)c3ccccc3C12c1ccc(Cl)cc1 (stereo not drawn)	PLK1 PBD inh inconclusive, VDR inh inconclusive
CC1CCN(C(=O)CSc2nncn2-c2ccccn2)CC1	PLK1 PBD inh 27µM, VDR inh inconclusive, Sfp PPTase inh inconclusive
COC(=O)c1cc2oc3ccccc3c2n1CC(=O)Nc1ccc(F)c(Cl)c1	Tau fluor cs inconclusive (no result: PLK1 PBD inh, Sfp PPTase inh)
CCOc1ccc(CCNC(=O)c2c(C)oc3ncnc(N4CCOCC4)c23)cc1	none (no result: PLK1 PBD inh, Sfp PPTase inh)
O=C(CSc1ncc(-c2ccc(Cl)cc2)[nH]1)Nc1ccccc1F	Tau fluor cs 14µM[quencher] (no result: PLK1 PBD inh, Sfp PPTase inh)
c1ccc(-c2nc(-n3ccnc3)nc(-n3ccnc3)n2)cc1	Sfp PPTase inh inconclusive
CC(C)(C)c1cc[n+](C2=C([O-])c3ccccc3C(=O)/C2=N\S(=O)(=O)c2ccccc2)cc1	Tau fibril ThT 16µM, Tau fluor cs inconclusive, Tau FP inhib inconclusive
COc1cc2c(cc1OC)n(CC(=O)NC1CCCCCC1)n1c(C)cc(=O)nc21	PLK1 PBD inh 27µM (no result: Tau fibril ThT, Tau fluor cs, Tau FP inhib)
CC(=O)c1ccc2c(c1)C1C=CCC1C(c1ccncc1)N2 (stereo not drawn)	Tau fibril ThT 14µM, Tau fluor cs inconclusive, Tau FP inhib inconclusive
CCOC(=O)c1cc2c(=O)n3ccccc3nc2n(Cc2ccco2)c1=NC(=O)c1c(F)cccc1Cl	VDR inh inconclusive (no result: PLK1 PBD inh, Sfp PPTase inh)
Clc1ccc(-c2ccc(/C=N/Nc3nncc(-c4ccccc4)n3)o2)cc1	Tau fibril ThT 2.2µM
O=C(Cn1ncc2c3ccccc3n(Cc3cccc(Cl)c3)c2c1=O)N1CCCCC1	Tau fibril ThT inconclusive (no result: PLK1 PBD inh, Sfp PPTase inh)
CCNc1ccc(Br)cc(C(=O)/C=C/c2ccccc2Cl)c1=O	PLK1 PBD inh inconclusive, VDR inh 28µM (no result: Tau fibril ThT, Tau fluor cs, Tau FP inhib, Sfp PPTase inh)
CCc1nc(C(N)=O)c2[nH]c(=O)n(-c3ccc(OC)cc3OC)c2n1	none (no result: Tau fibril ThT, Tau fluor cs, Tau FP inhib)
COc1cccc(NC(=S)Nc2ccc(Br)cc2Cl)c1	Tau fluor cs inconclusive
COC(=O)c1cc(Cl)ccc1NC(=O)Cn1c(C)cc(C)c(C#N)c1=O	none (no result: PLK1 PBD inh, Sfp PPTase inh)
CCOC(=O)/C=C/C(=O)OCC(=O)Nc1c(Cl)cccc1Cl	Tau fibril ThT inconclusive, VDR inh inconclusive
O=C(NCc1ccco1)c1cnc2ccccn2c1=O	none
O=C(CCN1C(=O)/C(=C/c2ccccc2Cl)SC1=S)NNC(=O)c1ccccc1O	Sfp PPTase inh 50µM (no result: Tau fibril ThT, Tau fluor cs, Tau FP inhib)
O=C(Nc1ccc(Cl)c(Cl)c1)Nc1nnc(CSc2ccccc2)s1	Tau FP inhib 3.55µM
O=C(O)c1cccnc1SC1CC(=O)N(Cc2ccccc2)C1=O (stereo not drawn)	PLK1 PBD inh 3.8µM
Cc1c(Cl)cnn1CC(=O)NC1C(=O)N2C(C(=O)O)=C(CSc3nnnn3C)CSC12 (stereo not drawn)	Tau fibril ThT inconclusive, PLK1 PBD inh inconclusive, Sfp PPTase inh 50µM
Cc1ccc(OCCSCc2nnc(NC(=O)Nc3cccc(Cl)c3)s2)cc1	Tau fluor cs inconclusive, Tau FP inhib 15.8µM
Cc1ccc(N=Cc2sc(O)c3ccccc23)c(C)c1	Tau fibril ThT inconclusive, Tau FP inhib inconclusive, Sfp PPTase inh 22.4µM
CCOC(=O)c1c(NC(=O)c2ccccc2C(=O)O)sc2c1CCCC2	none (no result: Tau fibril ThT, Tau fluor cs, Tau FP inhib)
O=C(Nc1cccc(S(=O)(=O)N2CCCC2)c1)[C@H]1C[C@H](O)[C@@H](CO)O1	none (no result: Tau fibril ThT, Tau fluor cs, Tau FP inhib, VDR inh, Sfp PPTase inh)
CC1=NOC(=O)/C1=C\c1ccc(-c2ccc(Cl)c(C(=O)O)c2)o1	Tau fibril ThT inconclusive, PLK1 PBD inh 2.1µM, VDR inh inconclusive, Sfp PPTase inh 56µM
CN(C)Cc1ccccc1-c1nccc(NCc2cccs2)n1	none (no result: PLK1 PBD inh)
Nc1nc(-c2ccccc2)c(N=Nc2cccnc2)s1	Tau fibril ThT 2.8µM, Tau fluor cs inconclusive
O=C(O)COc1cccc(/C=C2/SC(=S)N(Cc3ccccc3)C2=O)c1	PLK1 PBD inh 24µM, VDR inh 79µM (no result: Tau fibril ThT, Tau fluor cs, Tau FP inhib)
Cc1ccc(S(=O)(=O)Nc2ccc(C(N)=O)cc2)cc1[N+](=O)[O-]	PLK1 PBD inh 15µM, VDR inh inconclusive
CC(C)(C)C1CCc2c(sc(NC(=O)c3cccc(Cl)c3)c2C(=O)NCc2ccco2)C1 (stereo not drawn)	none (no result: PLK1 PBD inh, Sfp PPTase inh)
O=C(O)COc1ccc2c(c1)CCCC2	none
CC(C)(C)C(=O)Nc1ccc(C(=O)Nc2cccc(Oc3ccc(C(=O)O)c(C(=O)O)c3)c2)cc1	none (no result: Tau fibril ThT, Tau fluor cs, Tau FP inhib)
CC(Nc1ccc(Br)cn1)c1cc(Cl)ccc1O (stereo not drawn)	Tau fluor cs inconclusive, PLK1 PBD inh 26.7µM
